Results filed as inconclusive are left out. Active and inactive are the calls of the source. Unless noted, calls come from the whole dose curve; as a rule, active = well fitted curve in the direction sought with a large enough effect in the repeat runs; inconclusive = weak or mixed curves; inactive = no such curve, though single readings can be large; an effect the other way counts as inactive or inconclusive.
Columns and labels:
[1] = qHTS assay to identify aromatase inhibitors - cell viability counter screen (AID 743084);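 note: cells stimulated with testosterone during compound exposure; nearly all actives have a fitted effect of over 55% in size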
[2] = target: Aryl hydrocarbon receptor (Homo sapiens) (UniProt P35869); assay: qHTS assay to identify small molecule that activate the aryl hydrocarbon receptor (AhR) signaling pathway (AID 743085);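 note: HG2L7.5c1 human HepG2 liver cells with stably integrated DRE-driven firefly reporter; series mostly up to about 70 µM; nearly all actives have a fitted effect of over 15% in size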
Outline: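 Reporter assay in engineered HepG2 line HG2L7.5c1, whose plasmid carries twenty dioxin responsive elements upstream of firefly luciferase. Treatment lasted 24 h at 37C; ONE-Glo luminescence gauged induction.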

[3] = qHTS assay to identify small molecule that activate the aryl hydrocarbon receptor (AhR) signaling pathway - cell viability counter screen (AID 743086);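 note: HepG2 liver cells carrying the AhR DRE luciferase reporter; series mostly up to about 70 µM; nearly all actives have a fitted effect of over 45% in size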
Outline: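 HepG2-AhR-luc (HG2L7.5c1) cells, 4000/well, were preincubated 5 h at 37C, exposed to compound in qHTS format for 24 hr at 37C, then given CellTiter-Fluor for 30 min; viability was read as fluorescence in the reporter wells.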

[4] = target: Peroxisome proliferator-activated receptor gamma (Homo sapiens) (UniProt P37231); assay: qHTS assay to identify small molecule agonists of the peroxisome proliferator-activated receptor gamma (PPARg) signaling pathway (AID 743094; active = well fitted activation curve with a large enough effect in the signal ratio in the repeat runs, not every such curve was filed as active; the % refers to the signal ratio)
Outline: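 Stably transfected HEK293H cells (GeneBLAzer PPARg UAS-bla) were incubated with test substances for 17 h at 37C after a 5 h pre-incubation; beta-lactamase activity was then detected by FRET substrate fluorescence.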

[5] = target: Peroxisome proliferator-activated receptor gamma (Homo sapiens) (UniProt P37231); assay: qHTS assay to identify small molecule antagonists of the peroxisome proliferator-activated receptor gamma (PPARg) signaling pathway (AID 743191; calls by dose curve; note: series mostly up to about 63 µM; nearly all actives have a fitted effect of over 30% in size)
Outline: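 GeneBLAzer PPARg UAS-bla HEK293H cells carrying a UAS-driven beta-lactamase reporter were plated at 3000 cells/well, preincubated 5 h at 37C, then given compound for 17 h at 37C; LiveBLAzer B/G FRET substrate was read after 1 h at room temperature.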

[6] = qHTS assay to identify small molecule antagonists of the peroxisome proliferator-activated receptor gamma (PPARg) signaling pathway - cell viability counter screen (AID 743194); note: nearly all actives have a fitted effect of over 55% in size; note: potency is the fitted concentration of half-maximal effect
Outline: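 PPARg-UAS-bla HEK293H cells were plated, rested 5 h at 37 C, then treated with compounds plus rosiglitazone (50 nM final) for 17 h at 37 C; viability was then read by CellTiter-Glo luminescence after 30 min at room temperature.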

[7] = qHTS assay for small molecule agonists of the antioxidant response element (ARE) signaling pathway (AID 743202; active = well fitted activation curve with a large enough effect in the signal ratio in the repeat runs, not every such curve was filed as active; the % refers to the signal ratio)
Outline: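 Read-out: LiveBLAzer B/G FRET substrate fluorescence after 2 h at room temperature, following 16 h compound treatment at 37 C of HepG2 cells carrying an ARE-driven beta-lactamase reporter.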

[8] = qHTS assay for small molecule activators of the heat shock response signaling pathway - cell viability counter screen (AID 743209); note: nearly all actives have a fitted effect of over 50% in size
Outline: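 Quantitative HTS format, Tox21 10K library. HeLa cells carrying an HSE-driven beta-lactamase reporter were treated 5 h at 37 C, then assessed for viability by CellTiter-Glo luminescence.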

[9] = qHTS assay for small molecule activators of the heat shock response signaling pathway (AID 743210; active = well fitted activation curve with a large enough effect in the signal ratio in the repeat runs, with a control signal flat, not every such curve was filed as active; the % refers to the signal ratio; note: series mostly up to about 63 µM)
Outline: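 HSE-bla HeLa cells (beta-lactamase reporter under heat shock response elements) were exposed to compounds for 5 h at 37 C, then loaded with LiveBLAzer B/G FRET substrate for 2.5 h at room temperature before fluorescence reading.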

[10] = qHTS assay to identify small molecule agonists of the peroxisome proliferator-activated receptor delta (PPARd) signaling pathway - cell viability counter screen (AID 743211); note: nearly all actives have a fitted effect of over 55% in size; note: potency is the fitted concentration of half-maximal effect
Outline: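 Multiplexed format: after the 2 h room-temperature LiveBLAzer B/G FRET step, CellTiter-Glo was added to the same wells. Luminescence after 30 min gave cell viability; compound exposure was 17 h at 37C.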

[11] = target: Peroxisome proliferator-activated receptor delta (Homo sapiens) (UniProt Q03181); assay: qHTS assay to identify small molecule agonists of the peroxisome proliferator-activated receptor delta (PPARd) signaling pathway (AID 743212; calls by dose curve; note: potency is the fitted concentration of half-maximal effect)
Outline: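 GeneBLAzer PPARd UAS-bla HEK293H cells (beta-lactamase reporter under UAS control), plated and rested 5 h at 37 C, then exposed to compounds in DMSO at 37 C; LiveBLAzer B/G FRET substrate added, 2 h room temperature, fluorescence read.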

[12] = qHTS assay to identify small molecule antagonists of the peroxisome proliferator-activated receptor delta (PPARd) signaling pathway - cell viability counter screen (AID 743213); note: nearly all actives have a fitted effect of over 50% in size
Outline: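 In this counter screen, HEK293H cells carrying a UAS-beta-lactamase reporter are co-treated with test compounds and 300 nM L165041 (final) for 17 h at 37 C; cell viability is quantified by CellTiter-Glo luminescence.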

[13] = target: Peroxisome proliferator-activated receptor delta (Homo sapiens) (UniProt Q03181); assay: qHTS assay to identify small molecule antagonists of the peroxisome proliferator-activated receptor delta (PPARd) signaling pathway (AID 743215; active = well fitted inhibition curve with a large enough effect in the signal ratio in the repeat runs, not every such curve was filed as active; the % refers to the signal ratio;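 note: cells stimulated with agonist L165041 at 300 nM final during compound exposure; series mostly up to about 62 µM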)
Outline: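 Antagonist-mode beta-lactamase reporter screen: HEK293H cells with UAS-bla under PPARd control, stimulated by 300 nM L165041 (final) alongside test compound for 17 h at 37 C, then FRET fluorescence after 2 h substrate incubation.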

[14] = qHTS assay to identify small molecule agonists of the farnesoid-X-receptor (FXR) signaling pathway - cell viability counter screen (AID 743218); note: nearly all actives have a fitted effect of over 45% in size; note: potency is the fitted concentration of half-maximal effect
Outline: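 In GeneBLAzer FXR-UAS-bla HEK 293T cells, compounds act for 16 h at 37 C. Cell viability is then scored in the reporter wells by CellTiter-Glo, 30 min at RT, luminescence.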

[15] = qHTS assay to identify small molecule antagonists of the farnesoid-X-receptor (FXR) signaling pathway - cell viability counter screen (AID 743221; active = well fitted cell-killing curve with a large enough effect in the repeat runs, not every such curve was filed as active; note: nearly all actives have a fitted effect of over 50% in size)
Outline: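 CellTiter-Glo, 30 min RT, luminescence; same wells as the LiveBLAzer FRET read. Cells: FXR-UAS-bla HEK 293T. Treatment: compound with chenodeoxycholic acid 50 uM final, 16 h at 37 C.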

[16] = qHTS assay for small molecule agonists of the antioxidant response element (ARE) signaling pathway - cell viability counter screen (AID 743203; calls by dose curve; note: nearly all actives have a fitted effect of over 55% in size; note: potency is the fitted concentration of half-maximal effect)
Outline: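 Cells (ARE-bla HepG2, 2,000/well) receive DMSO-dissolved compounds after a 5 hrs rest. Plates incubate 16 hrs at 37C/5% CO2. CellTiter-Glo luminescence is then recorded after 30 min at room temperature.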

[17] = target: Vitamin D3 receptor (Homo sapiens) (UniProt P11473); assay: qHTS assay to identify small molecule agonists of the vitamin D receptor (VDR) signaling pathway (AID 743222; calls by dose curve)
Outline: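 Agonist activity measured in VDR-bla reporter cells. Exposure 16 h, 37C, 5% CO2; detection by B/G FRET substrate, 2 h RT.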

[18] = target: Vitamin D3 receptor (Homo sapiens) (UniProt P11473); assay: qHTS assay to identify small molecule antagonists of the vitamin D receptor (VDR) signaling pathway (AID 743223; active = well fitted inhibition curve with a large enough effect in the signal ratio in the repeat runs, not every such curve was filed as active; the % refers to the signal ratio)
Outline: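 After VDR-bla cells are plated and left 4 h at 37C, DMSO-dissolved compounds and 3 nM (final) calcitriol agonist are added. Incubation continues 16 h at 37C; FRET beta-lactamase substrate then develops 2 h at room temperature.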

[19] = target: Bile acid receptor (Homo sapiens) (UniProt Q96RI1); assay: qHTS assay to identify small molecule agonists of the farnesoid-X-receptor (FXR) signaling pathway (AID 743220; active = well fitted activation curve with a large enough effect in the signal ratio in the repeat runs, not every such curve was filed as active; the % refers to the signal ratio)
Outline: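 Beta-lactamase reporter under UAS control in GeneBLAzer FXR HEK 293T cells (5000/well) measured with LiveBLAzer FRET substrate after 2 h at room temperature. Compound exposure lasted 16 h at 37C.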

[20] = target: Bile acid receptor (Homo sapiens) (UniProt Q96RI1); assay: qHTS assay to identify small molecule antagonists of the farnesoid-X-receptor (FXR) signaling pathway (AID 743217; active = well fitted inhibition curve with a large enough effect in the signal ratio in the repeat runs, not every such curve was filed as active; the % refers to the signal ratio)
Outline: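 Beta-lactamase reporter under UAS control in HEK 293T cells; compound exposure 16 h at 37 °C in the presence of chenodeoxycholic acid (50 uM final); signal from B/G FRET substrate after 2 h at room temperature.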

Measured: Potency

Chain of Vitamin D3 receptor (Homo sapiens) (P11473 whole entry, looked up): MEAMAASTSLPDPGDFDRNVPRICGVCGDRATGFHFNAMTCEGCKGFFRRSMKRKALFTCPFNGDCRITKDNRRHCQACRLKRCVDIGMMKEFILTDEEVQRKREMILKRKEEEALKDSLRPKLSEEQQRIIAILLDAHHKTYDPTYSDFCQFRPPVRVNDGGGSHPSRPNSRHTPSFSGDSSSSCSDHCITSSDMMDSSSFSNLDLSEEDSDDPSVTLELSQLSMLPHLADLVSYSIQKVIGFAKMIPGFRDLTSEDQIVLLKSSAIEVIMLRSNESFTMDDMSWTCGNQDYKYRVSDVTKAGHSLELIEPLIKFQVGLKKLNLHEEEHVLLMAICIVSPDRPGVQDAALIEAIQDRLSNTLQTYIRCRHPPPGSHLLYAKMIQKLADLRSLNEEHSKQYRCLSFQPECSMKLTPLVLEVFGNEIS
Chain of Peroxisome proliferator-activated receptor gamma (Homo sapiens) (P37231 whole entry, looked up): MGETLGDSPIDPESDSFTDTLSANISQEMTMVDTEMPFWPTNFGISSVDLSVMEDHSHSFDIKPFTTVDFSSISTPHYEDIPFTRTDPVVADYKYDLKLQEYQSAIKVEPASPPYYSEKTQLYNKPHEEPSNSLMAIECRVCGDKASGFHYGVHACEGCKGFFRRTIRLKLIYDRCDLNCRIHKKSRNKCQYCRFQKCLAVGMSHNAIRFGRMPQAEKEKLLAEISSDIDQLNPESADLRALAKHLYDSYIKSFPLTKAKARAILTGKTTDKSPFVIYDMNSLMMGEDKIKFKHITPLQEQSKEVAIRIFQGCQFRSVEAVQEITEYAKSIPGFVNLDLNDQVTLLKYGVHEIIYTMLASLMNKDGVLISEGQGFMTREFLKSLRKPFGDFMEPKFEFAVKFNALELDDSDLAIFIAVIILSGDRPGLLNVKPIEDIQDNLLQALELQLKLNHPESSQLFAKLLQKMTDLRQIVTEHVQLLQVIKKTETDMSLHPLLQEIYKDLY
Chain of Peroxisome proliferator-activated receptor delta (Homo sapiens) (Q03181 whole entry, looked up): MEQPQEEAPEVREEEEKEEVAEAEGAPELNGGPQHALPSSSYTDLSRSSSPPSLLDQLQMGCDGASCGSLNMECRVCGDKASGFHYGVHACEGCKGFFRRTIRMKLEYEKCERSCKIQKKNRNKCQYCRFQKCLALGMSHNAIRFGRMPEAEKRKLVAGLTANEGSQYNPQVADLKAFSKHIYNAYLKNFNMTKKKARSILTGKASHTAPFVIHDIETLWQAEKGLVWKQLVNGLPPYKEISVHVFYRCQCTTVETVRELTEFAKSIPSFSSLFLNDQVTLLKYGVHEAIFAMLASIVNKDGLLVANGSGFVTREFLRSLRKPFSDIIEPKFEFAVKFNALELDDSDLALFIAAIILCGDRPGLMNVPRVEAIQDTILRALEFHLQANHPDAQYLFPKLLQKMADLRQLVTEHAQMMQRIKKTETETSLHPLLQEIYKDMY
Chain of Aryl hydrocarbon receptor (Homo sapiens) (P35869 whole entry, looked up): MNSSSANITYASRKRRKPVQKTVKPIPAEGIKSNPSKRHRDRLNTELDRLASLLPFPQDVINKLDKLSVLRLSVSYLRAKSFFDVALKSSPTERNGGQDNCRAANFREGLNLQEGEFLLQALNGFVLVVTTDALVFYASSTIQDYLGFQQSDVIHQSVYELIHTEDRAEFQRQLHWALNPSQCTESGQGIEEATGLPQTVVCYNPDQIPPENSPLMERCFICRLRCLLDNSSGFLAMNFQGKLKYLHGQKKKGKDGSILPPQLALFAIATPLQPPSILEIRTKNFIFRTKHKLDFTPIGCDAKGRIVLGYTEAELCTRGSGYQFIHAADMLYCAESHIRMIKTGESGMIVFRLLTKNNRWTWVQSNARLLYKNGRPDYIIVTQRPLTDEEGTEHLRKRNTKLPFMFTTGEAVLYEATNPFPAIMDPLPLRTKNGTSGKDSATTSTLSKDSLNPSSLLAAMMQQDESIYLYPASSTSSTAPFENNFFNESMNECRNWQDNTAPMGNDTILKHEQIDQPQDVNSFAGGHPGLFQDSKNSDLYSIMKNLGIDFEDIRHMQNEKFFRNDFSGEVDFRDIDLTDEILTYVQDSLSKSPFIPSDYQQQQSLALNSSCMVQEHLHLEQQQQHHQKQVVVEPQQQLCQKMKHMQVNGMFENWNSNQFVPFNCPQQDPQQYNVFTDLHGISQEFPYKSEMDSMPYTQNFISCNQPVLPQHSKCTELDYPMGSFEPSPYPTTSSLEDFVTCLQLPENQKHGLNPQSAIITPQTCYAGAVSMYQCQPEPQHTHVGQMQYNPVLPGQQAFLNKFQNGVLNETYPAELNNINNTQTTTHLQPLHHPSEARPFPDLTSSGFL
Chain of Bile acid receptor (Homo sapiens) (Q96RI1 whole entry, looked up): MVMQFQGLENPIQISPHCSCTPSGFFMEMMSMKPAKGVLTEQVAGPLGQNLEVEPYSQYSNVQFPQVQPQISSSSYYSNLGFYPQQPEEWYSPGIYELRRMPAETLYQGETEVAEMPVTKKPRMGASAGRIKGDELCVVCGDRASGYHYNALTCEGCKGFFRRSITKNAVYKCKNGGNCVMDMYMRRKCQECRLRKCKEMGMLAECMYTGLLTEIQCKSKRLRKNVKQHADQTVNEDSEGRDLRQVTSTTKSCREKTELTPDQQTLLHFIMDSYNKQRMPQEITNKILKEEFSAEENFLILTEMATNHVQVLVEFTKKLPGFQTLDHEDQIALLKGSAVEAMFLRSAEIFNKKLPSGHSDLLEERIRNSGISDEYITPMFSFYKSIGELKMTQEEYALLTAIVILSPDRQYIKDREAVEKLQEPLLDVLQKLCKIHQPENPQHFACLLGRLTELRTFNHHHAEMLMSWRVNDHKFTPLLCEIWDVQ

CCn1cc(C(=O)O)c(=O)c2cc(F)c(N3CCNCC3)cc21
not listed: [16] | [17] | [18] | [19] | [20]
inactive: all other assays above

CCOC(=O)[C@H](CCc1ccccc1)N[C@@H](C)C(=O)N(CC(=O)O)C1Cc2ccccc2C1
not listed: [10] | [11] | [12] | [14] | [15] | [19] | [20]
inactive: all other assays above

OCCOCC#CCOCCO
not listed: [13] | [14] | [15] | [18] | [19] | [20]
inactive: all other assays above

CC(C)COCC(CN(Cc1ccccc1)c1ccccc1)N1CCCC1 (stereo unspecified)
inactive: [1] | [2] | [3] | [4] | [5] | [13] | [19]
active: [6] 26.6 µM | [16] 26.6 µM | [10] 21.1 µM | [14] 33.5 µM

C=COCC(C)C
not listed: [6]
inactive: all other assays above

CCCCCC[C@@H](O)C/C=C\CCCCCCCC(=O)OCC(O)CO (stereo partly specified)
active: [11] 49 µM
not listed: [8] | [9] | [10] | [13] | [18] | [19] | [20]
inactive: all other assays above

CCCCCCC(C)(C)C(=O)O
not listed: [6] | [18]
inactive: all other assays above

C=CC(C)(CCC=C(C)C)OC(=O)CC(C)C (stereo unspecified)
not listed: [7] | [18] | [19] | [20]
inactive: all other assays above

FC(F)(F)c1ccccc1Cl
not listed: [16]
inactive: all other assays above

CN1CCCN=C1COC(=O)C(O)(c1ccccc1)C1CCCCC1 (stereo unspecified)
not listed: [6] | [10] | [12] | [17] | [18]
inactive: all other assays above

NCCNCCO
not listed: [14]
inactive: all other assays above

CCOC(=O)/C=C/C(=O)OCC
not listed: [7] | [19] | [20]
inactive: all other assays above

CC[N+](CC)(CCNC(=O)C(=O)NCC[N+](CC)(CC)Cc1ccccc1Cl)Cc1ccccc1Cl
not listed: [6] | [8] | [10] | [16] | [17] | [18] | [19] | [20]
inactive: all other assays above

CC(C)(C)C(=O)C(=O)O
not listed: [7] | [15] | [18]
inactive: all other assays above

CC(C)=CCC/C(C)=C/CC/C(C)=C/CCC(=O)OC/C=C(\C)CCC=C(C)C
not listed: [14] | [17] | [18] | [19] | [20]
inactive: all other assays above

CC(O)c1ccccc1 (stereo unspecified)
not listed: [19] | [20]
inactive: all other assays above

Cc1ccc(C(C)(C)O)cc1
not listed: [6] | [16] | [18] | [19] | [20]
inactive: all other assays above
